Inconclusive results are not listed. Entries that show only a call come without a potency. Calls of active or inactive are those of the source. Calls come from the whole dose curve; as a rule, active = well fitted inhibition curve with a large enough effect; inconclusive = small, poorly fitted or top-dose-only effect; inactive = no such curve, though single readings can be large or run the other way.

The experiment is described as follows: Counterscreen qHTS assay for inhibitors of N-terminal methyltransferase 1 (NTMT1): SPKRIA Counterscreen Assay. Conditions: biochemical qHTS; series mostly up to 99.2 µM. The text has this:
Assay Submitter (PI): Rong Huang Ph.D,
Purdue University, West Lafayette, IN 47907
The N-terminal methytransferase 1 is the first methyltransferase that methylates protein alpha-N-amines and plays an important role in regulating cell mitosis, chromatin interactions and DNA repair. It is observed to be over-expressed in various cancer patient tissues like malignant melanoma and colorectal cancer tissues. Knockdown of NTMT1 in cancer cells causes cell mitotic defects and enhances sensitivity to DNA damaging chemotherapeutics. […] These critical cellular processes in which NTMT1 is implicated, coupled with emerging links to cellular dysfunction, strengthen the inference that NTMT1 is a compelling novel anticancer target. Progress have been made in understanding the molecular properties of NTMT1 and the biological consequences of protein alpha-N-terminal methylation, but there are no specific small molecule probes available for NTMT1 to fully characterize its MTase activity. To address this unmet need, a panel of assay is created and established to enable quantitative high-throughput screening (qHTS) for novel, potent, and selective small molecule NTMT1 inhibitors. Two orthogonal qHTS that use different reagents (ThioGlo vs. MTaseGlo) are developed for primary robotic screening against the NCATS chemical library of more than 400,000 small molecules. Identified inhibitors are reacquired, validated, and further characterized.
MTaseGlo Assay is a luminescence screen that measure the activity of methyltransferases based on the reaction product S-adenosyl homocysteine (SAH). The substrate SAM is converted to SAH upon enzyme activation. MTase-Glo reagent and detection solution convert SAH to ATP and measure the light from the luciferase reaction. Nicotinamide N-methyltransferase (NNMT) is a cystolic enzyme that catalyzes the transfer of a methyl group from the co-factor SAM onto the substrate, nicotinamide (NA) to form 1-methyl-nicotinamide (MNA) and SAH. NNMT MTaseGlo assay is used as a counterscreen to evaluate selectivity of identified inhibitors.
SPKRIA and Ac-RCC-10 control is provided by the Huang laboratory.
PROTOCOL TABLE; SEQUENCE No. (e.g., 1, 2, 3, etc.); […] (e.g., Cells, Incubation, Reagent, etc.); VALUE; DESCRIPTION
1; Reagent; 3 uL; dispense assay buffer.
2; Compound; 23 nL; pin compounds and control into the assay plate.
3; Time; 15 min; room temperature incubation.
4; Reagent; 1 uL; dispensed [4x] substrate or buffer.
5; Time; 30 min; incubate at room temperature.
6; Reagent; 1 uL; dispense MTase-Glo Reagent (R).
7; Time; 30 min; incubate at room temperature.
8; Reagent; 5 uL; dispense [1x] MTase-Glo Detection Solution to allow for ADP to be converted to ATP.
9; Centrifugation; 1,000 RPMs; assay plates were centrifuged.
10; Incubation; 30 min; room temperature.
11; Detection; Luminescence; ViewLux plate reader (clear filter, 10 second exposure).
NOTES (numbers refer to Sequence numbers above; values are from representative experiments)
1; Dispense the assay buffer into Greiner 1536-well black / solid bottom assay plate (Greiner Bio One, Monroe, NC).
2; Pin control inhibitor Ac-RCC1-10 at a final concentration range of 234 nM to 143 uM using a Wako Pin Tool (Wako Automation USA) equipped with a 1536-slotted pin array (Wako Automation, Richmond, VA). Pin compound library into the assay plates (columns 5 - 48) at a final concentration range of 97 nM to 250 uM.
3; Incubate the assay plates at room temperature.
4; Dispense 1 uL of substrate SPKRIA solution (final concentration 1 uM) or 1 uL buffer was added to the wells bringing the final assay volume to 4uL. The assay plate was covered with metal lids.
5; Incubate the assay plate at room temperature.
6; Dispense 1 uL of 5x MTase-Glo Reagent in the assay plate.
7; Incubate at room temperature to allow for SAH to be converted to ADP
8; Dispense 5 uL of 5x MTase-Glo Detection Solution in the assay plate to allow for ADP to be converted to ATP.
9; Assay plates were centrifuged for 15 seconds.
[…]
A general note: The purpose of a counterscreen is to sort out artefacts and off-target activity.
As for `Oc1cccc(Nc2cc(-c3ccccc3)ncn2)c1`, the Potency is 39.8 µM (active).

On to `COc1ccc2[nH]c(S(=O)Cc3ncc(C)c(OC)c3C)nc2n1` (stereo not given), for which the Potency entry is “inactive”. `Oc1ccc(Cl)cc1Nc1nc2ccccc2n2cnnc12`: the Potency result was “inactive”. `Cc1cc(C)nc(NC(=S)N2CCN(c3ccncc3)CC2)c1`: the Potency result is “inactive”.

As for `CNc1sc(-c2cccc3ccccc23)nc1C#N`, the Potency entry was “inactive”.

Regarding `COCCCNC(=O)CSc1c2c(nc3ccc(Cl)cc13)CCCC2`, the Potency entry is “inactive”. The value for `COc1ccc(Nc2ncnc3sc4c(c23)CCCC4)cc1` was 20 µM (active); that for `Cc1ccc(-n2ncc3c(NCCO)ncnc32)cc1Cl` was 31.6 µM (active); that for `CCc1cc(C(N)=S)ccn1` was “inactive”. `O=C(O)c1cccc(-c2noc(-c3ccccc3F)n2)c1`: the Potency entry is “inactive”. The value for `CN1CCCN=C1/C=C/c1cccs1` was “inactive”. As for `Cc1ccc2nc(-c3ccc(O)cc3)c(Nc3ccc(Cl)cc3)n2c1`, the Potency entry is “inactive”. Under `C[C@]12CCC3=C4CCC(=O)C=C4CC[C@H]3[C@@H]1CC[C@@]2(O)CC#N` stands “inactive”. `NC(=O)C1CCN(c2nc(-c3ccccc3Cl)cs2)CC1`: the Potency result was “inactive”. The value for `NC(=O)C1CCN(c2nc(-c3ccc4c(c3)CCO4)cs2)CC1` was “inactive”; that for `O=c1[nH]cnc2nc[nH]c12` was “inactive”.

`C[C@]12CC[C@@H]3c4ccc(O)cc4CC[C@H]3[C@@H]1C[C@@H](O)[C@@H]2O`: the Potency result is “inactive”. Under `CC(=O)C1CCC2C3CCC4=CC(=O)CCC4(C)C3CCC12C` (stereo not given) stands “inactive”.

Regarding `CCC1(C)CC(=O)NC1=O` (stereo not given), the Potency entry was “inactive”. The value for `Oc1ccc(-c2nc(-c3ccc(F)cc3)c(-c3ccncc3)[nH]2)cc1` was 44.7 µM (active); that for `O=c1c(-c2ccc(O)cc2)coc2cc(O)ccc12` was “inactive”. Consider `COc1cc2ncnc(Nc3cccc(Cl)c3)c2cc1OC`, for which the Potency is 22.4 µM (active). For the molecule `COc1cc2c(cc1O)CC[C@H]1[C@@H]2CC[C@]2(C)[C@H](O)CC[C@@H]12`, the Potency is 50.1 µM (active). Under `O=C(Nc1noc2ccccc12)c1ccc(F)cc1` stands 39.8 µM (active); under `CN(C)C(=O)c1ccc(-c2cc[nH]c(=O)c2N)cc1`, “inactive”.

Turning to `CN(C)CCC=C1c2ccccc2C=Cc2ccccc21`, the Potency entry was “inactive”.

Consider `c1cncc(-c2ccc3ncnc(NCc4cccs4)c3c2)c1`, for which the Potency was 44.7 µM (active). For `O=c1c2cc3c(cc2nc2sc(Nc4ccccc4)nn12)OCO3`, the Potency entry is “inactive”. Under `COc1cc(/C=C\c2ccc(O)cc2)cc(OC)c1` stands “inactive”; under `Cc1cc(C)nc(NC(=S)N2CCN(c3ccccn3)CC2)c1`, “inactive”.

On to `CCCNC(=O)CSc1c(CCC)cnc2c1c(=O)n(C)c(=O)n2C`, for which the Potency result was “inactive”. Under `NC(=O)c1ncn([C@@H]2O[C@H](CO)[C@@H](O)[C@H]2O)c1N` stands “inactive”; under `CC(C)CCNc1ncnc2c1cnn2-c1cccc(Cl)c1`, 22.4 µM (active); under `CC(C)c1ccc(Nc2ncnc3c2nc2n3CCCC2)cc1`, 50.1 µM (active). The value for `Cc1ccc(Nc2ncnc3c2cnn3-c2ccccc2)c(C)c1` was 7.94 µM (active); that for `O=C(Nc1onc2c1CCCC2)c1ccccc1` was “inactive”; that for `Oc1cccc(Nc2nc(-c3ccccc3)nc3ccccc23)c1` was 20 µM (active). For `NC(=O)C1CCN(c2nc(-c3ccc(F)cc3)cs2)CC1`, the Potency was 44.7 µM (active). The value for `COCCCNc1ncnc2onc(-c3ccc(F)cc3)c12` was 50.1 µM (active); that for `O=C(Nc1nc2c(s1)CCCC2)c1ccccc1F` was 39.8 µM (active).

Values taken from PubChem BioAssay AID1645879 (National Center for Advancing Translational Sciences (NCATS), 2021).
